Source: the supplement of paper PMC11634586
Where a name gives a salt, the structure may show the parent alone.

These compounds were tested on NCI-H1688 (assay: inhibition of cell viability relative to untreated control (fraction); higher = stronger growth inhibition, active = 0.5 or more). Conditions: 30 µM; 24 h.
Method: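 Natural product library (TargetMol, 640 compounds) screened on NCI-H1688 SCLC cells at 30 µM for 24 h; viability by CCK-8 absorbance at 450 nm, normalised to untreated control and expressed as inhibition rate (fraction). Compounds with >50% reduction in viability were selected as hits.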

| Structure (SMILES) | inhibition of cell viability |
| --- | --- |
| C[C@H]1CCC/C=C/[C@@H]2C[C@H](O)C[C@H]2[C@H](O)/C=C/C(=O)O1 [Brefeldin A] | 0.704 (active) |
| O=C1C[C@@H]2OCC=C3CN4CC[C@]56c7ccccc7N1[C@H]5[C@H]2[C@H]3C[C@H]46 [Strychnine] | -0.0859 (inactive) |
| COc1ccc2c(c1OC)CN1CCc3cc4c(cc3C1C2)OCO4 (stereo not given) [Tetrahydroberberine THB] | 0.0966 (inactive) |
| CC[C@H]1CN2CC[C@H]1C[C@@H]2[C@@H](O)c1ccnc2ccc(OC)cc12 [Hydroquinidine] | -0.0507 (inactive) |
| Cc1c2ccncc2c(C)c2c1[nH]c1ccccc12 [Ellipticine] | 0.996 (active) |
| CN1[C@@H]2CC[C@H]1C[C@@H](OC(=O)[C@H](CO)c1ccccc1)C2 [L-Hyoscyamine] | 0.305 (inactive) |
| CC(=O)O[C@@]12CO[C@@H]1C[C@H](O)[C@@]1(C)C(=O)[C@H](O)C3=C(C)[C@@H](OC(=O)[C@H](O)[C@@H](NC(=O)c4ccccc4)c4ccccc4)C[C@@](O)([C@@H](OC(=O)c4ccccc4)[C@H]21)C3(C)C [Deacetyltaxol] | 0.667 (active) |
| COc1cc([C@@H]2c3cc4c(cc3[C@H](O)[C@H]3COC(=O)[C@H]23)OCO4)cc(OC)c1OC [Podophyllotoxin] | 0.839 (active) |
| CC(=O)O[C@H]1C[C@H](O[C@H]2[C@@H](O)C[C@H](O[C@H]3[C@@H](O)C[C@H](O[C@H]4CC[C@@]5(C)[C@H](CC[C@@H]6[C@@H]5C[C@@H](O)[C@]5(C)[C@@H](C7=CC(=O)OC7)CC[C@]65O)C4)O[C@@H]3C)O[C@@H]2C)O[C@H](C)[C@H]1O[C@@H]1O[C@H](CO)[C@@H](O)[C@H](O)[C@H]1O [Lanatoside C] | 0.994 (active) |
| N#CCCN [3-Aminopropionitrile fumarate] | -0.137 (inactive) |
| CCN1C[C@]2(COC)[C@H](O)C[C@H](OC)[C@@]34[C@@H]5C[C@@]6(O)[C@H](OC(=O)c7ccccc7)[C@@H]5[C@@](OC(C)=O)([C@@H]([C@H](OC)[C@H]23)[C@@H]14)[C@@H](O)[C@@H]6OC [Aconitine] | -0.116 (inactive) |
| C[C@@H]1C(=O)O[C@H]2[C@H](O)[C@@]34O[C@@H]5OC(=O)[C@H](O)[C@@]56[C@H](C(C)(C)C)[C@H](O)C(OC3=O)[C@]64[C@@]12O (stereo not given in full) [Ginkgolide C] | -0.00562 (inactive) |
| CCC1=C[C@H]2CN3CCc4c([nH]c5ccccc45)[C@](C(=O)OC)(C2)[C@H]13 [Catharanthine] | 0.0372 (inactive) |
| C[C@@H]1O[C@@H](O[C@H]2C[C@@H](O)[C@]3(CO)[C@H]4[C@H](O)C[C@]5(C)[C@@H](C6=CC(=O)OC6)CC[C@]5(O)[C@@H]4CC[C@]3(O)C2)[C@H](O)[C@H](O)[C@H]1O [Ouabain octahydrate] | 0.99 (active) |
| C[C@@H]1CC[C@@]2(OC1)O[C@H]1C[C@H]3[C@@H]4CC=C5C[C@@H](O[C@@H]6O[C@H](CO)[C@@H](O[C@@H]7O[C@@H](C)[C@H](O)[C@@H](O)[C@H]7O)[C@H](O)[C@H]6O[C@@H]6O[C@@H](C)[C@H](O)[C@@H](O)[C@H]6O)CC[C@]5(C)[C@H]4CC[C@]3(C)[C@H]1[C@@H]2C [Dioscin] | 0.976 (active) |
| CC1=CC(=O)c2c(O)cccc2C1=O [Plumbagin] | 1 (active) |
| Cc1c([C@H](C)[C@@H]2NC[C@@H](C)C[C@H]2O)ccc2c1C[C@H]1[C@H]2CC=C2C[C@@H](O)CC[C@@]21C [Veratramine] | 0.262 (inactive) |
| CN1CCc2cc3c(cc2C1C1OC(=O)c2c1ccc1c2OCO1)OCO3 (single isomer, unassigned; (+)) [(+)-Bicuculline] | -0.023 (inactive) |
| CC(C)=CCC[C@](C)(O)[C@H]1CC[C@]2(C)[C@@H]1[C@H](O)C[C@@H]1[C@@]3(C)CC[C@H](O[C@@H]4O[C@H](CO)[C@@H](O)[C@H](O)[C@H]4O)C(C)(C)[C@@H]3CC[C@]12C [Ginsenoside Rh2] | 0.269 (inactive) |
| C=CCCCCCCCCC(=O)O[C@H]1CC[C@H]2[C@@H]3CCC4=CC(=O)C=C[C@]4(C)[C@H]3CC[C@]12C [Boldenone Undecylenate] | -0.203 (inactive) |
| CC(=O)OCC1=C(C(=O)O)N2C(=O)[C@@H](N)[C@H]2SC1 [7-Aminocephalosporanic acid] | 0.00874 (inactive) |
| c1cc2c(cc1[C@H]1OC[C@H]3[C@@H]1CO[C@@H]3c1ccc3c(c1)OCO3)OCO2 [Sesamin] | -0.0637 (inactive) |
| CN(CC(=O)O)C(=N)NP(=O)(O)O [Creatine phosphate disodium salt] | 0.256 (inactive) |
| S=C=NCc1ccccc1 [Benzyl isothiocyanate] | 0.59 (active) |
| CC(C)(C)[C@]1(O)CC2OC(=O)CC23C(=O)OC2OC(=O)[C@H](O)C231 (stereo not given in full) [Bilobalide] | 0.155 (inactive) |
| COc1cc2c3c(c1OC)-c1ccccc1C[C@H]3N(C)CC2 [Nuciferine] | 0.173 (inactive) |
| COC(=O)C1=CCCN(C)C1 [Arecoline HBr] | 0.105 (inactive) |
| COC1=C[C@@H]2[C@@H]3Cc4ccc(OC)c(O)c4[C@]2(CCN3C)CC1=O [Sinomenine] | -0.13 (inactive) |
| C#C[C@]1(O)CC[C@H]2[C@@H]3CCC4=CC(=O)CC[C@]4(C)[C@H]3CC[C@@]21C [Ethisterone] | 0.178 (inactive) |
| NCC(O)c1ccc(O)cc1 (stereo not given) [Octopamine hydrochloride] | -0.206 (inactive) |
